The results in this text go back to ChEMBL document CHEMBL1961873, “Compounds: GSK PKIS; Assays: Nanosyn kinase panel” (2012).

Assay [1] deals with Ribosomal protein S6 kinase alpha-6 (Homo sapiens) (UniProt Q9UK32). The conditions noted are these: at 1 µM.
Assay [2] deals with T1, Serine/threonine-protein kinase Sgk1 (Homo sapiens) (UniProt O00141).
T1 sequence (whole entry): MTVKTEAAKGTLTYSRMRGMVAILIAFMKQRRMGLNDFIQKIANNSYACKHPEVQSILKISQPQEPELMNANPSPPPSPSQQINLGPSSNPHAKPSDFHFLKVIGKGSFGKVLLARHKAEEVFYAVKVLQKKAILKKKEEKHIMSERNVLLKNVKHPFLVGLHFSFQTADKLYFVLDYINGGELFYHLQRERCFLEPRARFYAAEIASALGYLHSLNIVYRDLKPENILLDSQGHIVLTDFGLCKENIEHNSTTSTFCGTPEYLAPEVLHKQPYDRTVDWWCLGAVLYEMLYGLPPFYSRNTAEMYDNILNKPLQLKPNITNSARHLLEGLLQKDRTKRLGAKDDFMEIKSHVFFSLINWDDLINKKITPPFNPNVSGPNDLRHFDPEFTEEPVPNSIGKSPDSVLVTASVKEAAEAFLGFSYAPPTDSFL
As to conditions: at 0.1 µM.

Assay [3] deals with T1, Serine/threonine-protein kinase Sgk1 (Homo sapiens). As to conditions: at 1 µM.
The target in assay [4] is T2, Serine/threonine-protein kinase Sgk2 (Homo sapiens) (UniProt Q9HBY8).
T2 sequence (whole entry): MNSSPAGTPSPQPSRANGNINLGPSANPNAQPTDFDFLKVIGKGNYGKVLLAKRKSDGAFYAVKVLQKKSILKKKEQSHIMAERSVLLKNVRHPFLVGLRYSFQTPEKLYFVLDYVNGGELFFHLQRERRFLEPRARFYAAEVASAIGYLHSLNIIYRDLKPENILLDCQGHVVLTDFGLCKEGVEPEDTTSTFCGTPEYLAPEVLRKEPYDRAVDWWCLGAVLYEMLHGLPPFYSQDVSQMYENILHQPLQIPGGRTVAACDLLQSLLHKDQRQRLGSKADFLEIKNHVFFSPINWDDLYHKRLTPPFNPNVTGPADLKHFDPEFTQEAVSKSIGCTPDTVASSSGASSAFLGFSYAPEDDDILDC
As to conditions: at 0.1 µM.

Assay [5] addresses T2, Serine/threonine-protein kinase Sgk2 (Homo sapiens). As to conditions: at 1 µM.
Assay [6] concerns the target T3, Serine/threonine-protein kinase Sgk3 (Homo sapiens) (UniProt Q96BR1).
T3 sequence (whole entry): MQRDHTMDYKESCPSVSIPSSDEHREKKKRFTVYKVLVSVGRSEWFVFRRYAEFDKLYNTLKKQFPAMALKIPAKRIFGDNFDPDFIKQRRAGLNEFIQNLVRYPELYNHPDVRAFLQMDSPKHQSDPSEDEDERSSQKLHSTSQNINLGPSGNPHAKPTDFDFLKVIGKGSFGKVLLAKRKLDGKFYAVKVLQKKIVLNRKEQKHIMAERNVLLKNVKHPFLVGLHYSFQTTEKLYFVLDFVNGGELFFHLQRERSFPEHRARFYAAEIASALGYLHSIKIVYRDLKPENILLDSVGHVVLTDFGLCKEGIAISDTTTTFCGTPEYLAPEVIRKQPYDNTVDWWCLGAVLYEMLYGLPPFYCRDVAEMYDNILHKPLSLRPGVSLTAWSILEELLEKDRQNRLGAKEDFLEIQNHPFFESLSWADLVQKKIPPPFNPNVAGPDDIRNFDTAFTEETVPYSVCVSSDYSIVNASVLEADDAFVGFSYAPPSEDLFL
As to conditions: at 0.1 µM.

In assay [7] the target is T3, Serine/threonine-protein kinase Sgk3 (Homo sapiens). As to conditions: at 1 µM.
For assay [8], the target named is 5'-AMP-activated protein kinase catalytic subunit alpha-1 (Homo sapiens) (UniProt Q13131). As to conditions: at 0.1 µM.
Assay [9] shares this target. The conditions noted are these: at 1 µM.
Assay [10] has as its target 5'-AMP-activated protein kinase catalytic subunit alpha-2 (Homo sapiens) (UniProt P54646). As to conditions: at 0.1 µM.
For assay [11] the target is unchanged. As to conditions: at 1 µM.
For assay [12], the target named is T4, NUAK family SNF1-like kinase 1 (Homo sapiens) (UniProt O60285).
T4 sequence (whole entry): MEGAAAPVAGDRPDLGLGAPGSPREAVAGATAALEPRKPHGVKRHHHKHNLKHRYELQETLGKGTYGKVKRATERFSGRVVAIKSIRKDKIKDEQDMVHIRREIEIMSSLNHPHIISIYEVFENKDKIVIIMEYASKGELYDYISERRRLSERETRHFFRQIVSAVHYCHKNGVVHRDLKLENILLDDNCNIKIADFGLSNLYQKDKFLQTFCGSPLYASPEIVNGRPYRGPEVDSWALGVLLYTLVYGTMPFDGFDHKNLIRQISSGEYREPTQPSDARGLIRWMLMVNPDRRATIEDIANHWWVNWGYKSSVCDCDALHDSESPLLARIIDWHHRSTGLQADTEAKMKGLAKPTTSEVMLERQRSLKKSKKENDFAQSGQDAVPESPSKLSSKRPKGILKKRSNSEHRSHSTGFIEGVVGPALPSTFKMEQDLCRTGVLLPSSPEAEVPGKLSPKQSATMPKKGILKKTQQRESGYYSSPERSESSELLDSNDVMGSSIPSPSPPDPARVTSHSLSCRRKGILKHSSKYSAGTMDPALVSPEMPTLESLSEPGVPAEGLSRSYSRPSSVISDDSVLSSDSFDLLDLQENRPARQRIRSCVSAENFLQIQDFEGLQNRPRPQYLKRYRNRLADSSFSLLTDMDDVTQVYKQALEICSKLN
The conditions noted are these: at 0.1 µM.

The target of assay [13] is T4, NUAK family SNF1-like kinase 1 (Homo sapiens). As to conditions: at 1 µM.
Assay [14] addresses T5, Serine/threonine-protein kinase BRSK1 (Homo sapiens) (UniProt Q8TDC3).
T5 sequence (whole entry): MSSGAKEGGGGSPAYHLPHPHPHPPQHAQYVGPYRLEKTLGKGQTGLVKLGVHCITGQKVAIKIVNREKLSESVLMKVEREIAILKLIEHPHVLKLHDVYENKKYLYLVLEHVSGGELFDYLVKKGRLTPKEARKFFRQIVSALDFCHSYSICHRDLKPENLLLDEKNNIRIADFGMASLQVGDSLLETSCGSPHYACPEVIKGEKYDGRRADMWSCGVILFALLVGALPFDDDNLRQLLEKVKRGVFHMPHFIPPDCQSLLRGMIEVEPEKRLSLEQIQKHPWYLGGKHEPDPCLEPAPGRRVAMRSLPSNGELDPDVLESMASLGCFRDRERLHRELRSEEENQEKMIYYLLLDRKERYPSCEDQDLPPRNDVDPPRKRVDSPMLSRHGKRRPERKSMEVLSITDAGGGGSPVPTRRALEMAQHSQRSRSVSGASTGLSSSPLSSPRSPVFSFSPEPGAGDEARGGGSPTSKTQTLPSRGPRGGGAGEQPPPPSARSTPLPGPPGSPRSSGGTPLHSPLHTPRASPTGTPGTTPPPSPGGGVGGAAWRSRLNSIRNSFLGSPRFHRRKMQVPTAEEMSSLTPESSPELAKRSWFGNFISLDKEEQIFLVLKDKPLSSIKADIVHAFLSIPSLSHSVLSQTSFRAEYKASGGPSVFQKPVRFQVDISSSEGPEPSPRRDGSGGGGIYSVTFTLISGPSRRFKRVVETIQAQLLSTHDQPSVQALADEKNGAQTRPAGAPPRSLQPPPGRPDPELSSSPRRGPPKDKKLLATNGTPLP
The conditions noted are these: at 0.1 µM.

The target of assay [15] is T5, Serine/threonine-protein kinase BRSK1 (Homo sapiens). The conditions noted are these: at 1 µM.
Assay [16] has as its target T6, Serine/threonine-protein kinase BRSK2 (Homo sapiens) (UniProt Q8IWQ3).
T6 sequence (whole entry): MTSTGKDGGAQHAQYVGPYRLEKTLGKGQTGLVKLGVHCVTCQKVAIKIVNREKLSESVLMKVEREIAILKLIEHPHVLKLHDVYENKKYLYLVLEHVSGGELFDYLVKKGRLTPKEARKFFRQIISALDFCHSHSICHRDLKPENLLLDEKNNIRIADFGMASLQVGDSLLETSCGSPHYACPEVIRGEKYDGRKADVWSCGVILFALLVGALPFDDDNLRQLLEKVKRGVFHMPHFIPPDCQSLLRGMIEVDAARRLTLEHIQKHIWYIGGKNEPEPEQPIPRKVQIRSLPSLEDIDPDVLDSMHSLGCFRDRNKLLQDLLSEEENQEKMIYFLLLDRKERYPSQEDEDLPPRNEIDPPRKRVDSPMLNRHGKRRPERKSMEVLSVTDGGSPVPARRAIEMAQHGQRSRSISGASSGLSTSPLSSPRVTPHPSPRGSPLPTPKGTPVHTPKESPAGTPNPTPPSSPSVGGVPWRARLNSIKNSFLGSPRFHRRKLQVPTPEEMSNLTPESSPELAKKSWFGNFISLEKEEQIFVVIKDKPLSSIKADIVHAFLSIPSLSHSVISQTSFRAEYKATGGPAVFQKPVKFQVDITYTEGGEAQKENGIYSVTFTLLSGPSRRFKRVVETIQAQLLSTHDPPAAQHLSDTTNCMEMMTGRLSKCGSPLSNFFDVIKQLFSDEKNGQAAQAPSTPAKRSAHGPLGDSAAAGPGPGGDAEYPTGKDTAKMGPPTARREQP
The conditions noted are these: at 0.1 µM.

Assay [17] deals with T6, Serine/threonine-protein kinase BRSK2 (Homo sapiens). The conditions noted are these: at 1 µM.
In assay [18] the target is Calcium/calmodulin-dependent protein kinase type 1D (Homo sapiens) (UniProt Q8IU85). The conditions noted are these: at 0.1 µM.
Assay [19] has the same target. The conditions noted are these: at 1 µM.
Assay [20] has as its target Calcium/calmodulin-dependent protein kinase type II subunit alpha (Homo sapiens) (UniProt Q9UQM7). As to conditions: at 0.1 µM.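 Also: reported values are averages (mean inhibition of CAMK2A).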

Broadly, the inhibition is the relative decrease from the control value, in per cent.

Molecules are shown by their SMILES.

Calcium/calmodulin-dependent protein kinase type II subunit alpha (Homo sapiens), sequence (Q9UQM7 whole entry): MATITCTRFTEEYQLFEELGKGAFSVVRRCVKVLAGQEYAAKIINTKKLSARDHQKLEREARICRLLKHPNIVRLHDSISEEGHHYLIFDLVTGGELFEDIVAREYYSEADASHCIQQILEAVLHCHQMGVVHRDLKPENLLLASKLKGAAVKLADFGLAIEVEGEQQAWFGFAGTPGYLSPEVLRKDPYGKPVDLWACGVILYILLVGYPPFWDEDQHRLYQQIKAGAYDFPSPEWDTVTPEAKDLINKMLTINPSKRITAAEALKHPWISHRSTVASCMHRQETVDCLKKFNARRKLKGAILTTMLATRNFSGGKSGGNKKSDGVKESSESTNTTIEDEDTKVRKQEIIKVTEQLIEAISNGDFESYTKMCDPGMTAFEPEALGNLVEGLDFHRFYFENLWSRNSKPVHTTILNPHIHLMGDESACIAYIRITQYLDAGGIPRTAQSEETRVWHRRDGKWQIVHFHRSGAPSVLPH
Ribosomal protein S6 kinase alpha-6 (Homo sapiens), sequence (Q9UK32 whole entry): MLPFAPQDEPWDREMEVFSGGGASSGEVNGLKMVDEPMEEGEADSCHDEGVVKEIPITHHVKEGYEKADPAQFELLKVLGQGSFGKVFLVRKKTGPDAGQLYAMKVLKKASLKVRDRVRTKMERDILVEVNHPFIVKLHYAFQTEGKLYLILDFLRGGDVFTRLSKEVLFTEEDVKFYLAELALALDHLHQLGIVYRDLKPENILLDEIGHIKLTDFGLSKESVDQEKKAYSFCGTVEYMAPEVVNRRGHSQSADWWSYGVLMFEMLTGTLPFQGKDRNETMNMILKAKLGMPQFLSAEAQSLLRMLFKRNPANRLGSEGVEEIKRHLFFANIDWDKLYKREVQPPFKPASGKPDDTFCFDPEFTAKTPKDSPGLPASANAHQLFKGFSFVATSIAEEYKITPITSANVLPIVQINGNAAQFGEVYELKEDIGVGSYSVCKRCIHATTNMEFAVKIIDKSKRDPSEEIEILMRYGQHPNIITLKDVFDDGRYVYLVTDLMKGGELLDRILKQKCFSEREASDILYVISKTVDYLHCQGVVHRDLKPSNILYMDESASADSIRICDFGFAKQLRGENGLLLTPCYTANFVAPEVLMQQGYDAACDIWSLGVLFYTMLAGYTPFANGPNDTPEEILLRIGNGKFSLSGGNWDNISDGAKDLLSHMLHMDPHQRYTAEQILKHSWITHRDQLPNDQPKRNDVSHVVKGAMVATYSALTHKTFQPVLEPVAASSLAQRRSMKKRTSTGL
5'-AMP-activated protein kinase catalytic subunit alpha-1 (Homo sapiens), sequence (Q13131 whole entry, looked up): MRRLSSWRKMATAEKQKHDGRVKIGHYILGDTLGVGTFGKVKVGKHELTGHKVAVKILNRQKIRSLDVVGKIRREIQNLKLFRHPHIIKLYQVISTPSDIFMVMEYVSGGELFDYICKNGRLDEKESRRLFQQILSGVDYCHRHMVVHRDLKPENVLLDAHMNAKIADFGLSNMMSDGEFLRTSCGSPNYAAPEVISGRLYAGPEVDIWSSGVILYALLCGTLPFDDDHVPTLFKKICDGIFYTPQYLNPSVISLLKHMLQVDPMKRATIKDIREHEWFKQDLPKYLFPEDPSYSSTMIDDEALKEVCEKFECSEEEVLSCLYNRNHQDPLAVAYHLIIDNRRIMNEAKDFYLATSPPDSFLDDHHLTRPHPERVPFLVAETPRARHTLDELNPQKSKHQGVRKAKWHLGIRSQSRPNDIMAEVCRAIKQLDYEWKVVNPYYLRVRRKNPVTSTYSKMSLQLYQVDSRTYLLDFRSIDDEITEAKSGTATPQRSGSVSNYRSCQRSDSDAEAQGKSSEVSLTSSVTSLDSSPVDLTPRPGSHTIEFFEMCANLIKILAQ
Calcium/calmodulin-dependent protein kinase type 1D (Homo sapiens), sequence (Q8IU85 whole entry, looked up): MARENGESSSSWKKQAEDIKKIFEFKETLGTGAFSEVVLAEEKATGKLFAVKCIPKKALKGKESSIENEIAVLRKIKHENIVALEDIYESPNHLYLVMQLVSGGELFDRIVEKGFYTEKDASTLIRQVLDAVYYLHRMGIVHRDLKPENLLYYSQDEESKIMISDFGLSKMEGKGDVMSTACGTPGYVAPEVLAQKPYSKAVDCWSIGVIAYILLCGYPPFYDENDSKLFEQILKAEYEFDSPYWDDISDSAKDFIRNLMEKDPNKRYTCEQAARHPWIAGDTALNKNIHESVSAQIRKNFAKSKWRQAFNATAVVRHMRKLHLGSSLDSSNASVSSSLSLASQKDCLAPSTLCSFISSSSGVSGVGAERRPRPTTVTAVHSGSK
5'-AMP-activated protein kinase catalytic subunit alpha-2 (Homo sapiens), sequence (P54646 whole entry, looked up): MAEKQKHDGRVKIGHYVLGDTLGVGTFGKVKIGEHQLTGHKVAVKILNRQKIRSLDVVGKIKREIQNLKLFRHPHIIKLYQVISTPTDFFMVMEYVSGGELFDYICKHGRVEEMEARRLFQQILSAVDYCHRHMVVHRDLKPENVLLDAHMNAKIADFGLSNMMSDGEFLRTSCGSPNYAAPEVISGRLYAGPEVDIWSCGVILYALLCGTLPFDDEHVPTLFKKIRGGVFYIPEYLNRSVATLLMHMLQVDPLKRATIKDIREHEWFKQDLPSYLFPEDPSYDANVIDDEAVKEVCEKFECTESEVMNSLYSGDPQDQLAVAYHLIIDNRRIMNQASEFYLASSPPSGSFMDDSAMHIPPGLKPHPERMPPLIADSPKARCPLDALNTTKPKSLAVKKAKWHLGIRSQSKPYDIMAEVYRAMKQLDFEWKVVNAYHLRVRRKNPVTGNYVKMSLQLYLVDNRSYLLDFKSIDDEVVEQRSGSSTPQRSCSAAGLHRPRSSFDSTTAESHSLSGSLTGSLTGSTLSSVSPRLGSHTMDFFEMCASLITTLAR

With `Cc1cc(-c2ccco2)cc(C)c1/C=C/c1cncc(-c2nn[nH]n2)c1`, the inhibition is -0.53% in assay [1]; 2.78% in assay [2]; 0.73% in assay [3]; -0.62% in assay [4]; -1.7% in assay [5]; -0.03% in [6]. Moreover, the inhibition in assay [7] is -0.92%; in [8], 0.43%; in [9], 1.33%; in assay [10], 0.25%; in [11], 2.58%; in assay [12], -1.33%. Besides, the inhibition is -1.37% in assay [13]; -0.09% in [14]; 1.13% in [15]; 0.76% in [16]; 0.62% in assay [17]; 0.45% in [18]. Besides, the inhibition was -0.49% in assay [19] and 1.37% in [20].

Take `CCn1c(-c2nonc2N)nc2c(C#CCN)ncc(OCCCN)c21`: the inhibition in [1] was 15.3%; in assay [2], 1.23%; in assay [3], 5.38%; in assay [4], -0.28%; in [5] it was 8.17%; in [6], 5.66%. Also, the inhibition in [7] was 40.1%; in [8] it was 0.48%; in [9], 4.78%; in assay [10], 2.63%; in assay [11] it was 2.16%; in assay [12], 6.71%. The inhibition in assay [13] was 10.4%; in assay [14], 4.54%; in assay [15] it was 10.3%; in assay [16], 7.19%; in [17], 12.2%; in assay [18], -0.21%. In addition, the figures for the inhibition in [19] and in assay [20] were -0.05% and -2.48%, respectively.

Consider `CCn1c(-c2nonc2N)nc2c(C#CC(C)(C)O)nc(O[C@@H](CN)c3ccccc3)cc21`, for which the inhibition in assay [1] was determined as 23.4%; in [2], 4%; in [3], 34.2%; in [4], 5.31%; in assay [5] it was 3.43%; in assay [6], 64.9%. Besides, the inhibition in [7] was found to be 94.2%; in assay [8] it was 79.2%; in assay [9], 88.1%; in assay [10], 24.6%; in assay [11], 68.1%; in assay [12], 24.4%. Moreover, the inhibition stood at 69.6% in assay [13]; 6.66% in [14]; 38.4% in [15]; 13.7% in assay [16]; 58.8% in assay [17]; 13.2% in [18]. For the same compound, the inhibition was 29.4% in assay [19] and -1.19% in assay [20].
